# According to PubChem BioAssay (EPA / NIEHS):
# “And” between values parts separate entries of the source, which are not always exact repeats. Identical values can stand only once. A structure can be active in one record and inactive in another. The source made the active and inactive calls. How the source made its calls: active means hit-call score of the fitted dose curve at least 0.9, where 1 is the maximum; inactive means score below 0.9.
# Legend:
# [1] = ATG_CRE_CIS: Attagene CIS-FACTORIAL HepG2 Assay for human cAMP Responsive Element (CRE) binding protein 3 (AID 2282926); conditions: HepG2 CRE cis-reporter, Attagene multiplexed mRNA; actives raise or lower the signal
# In short: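 Capillary electrophoresis of 6-FAM-labelled, HpaI-digested PCR products quantified reporter transcripts. These came from HepG2 transiently transfected with cis-element reporters and exposed to test chemicals for 24 hours, with DMSO defining baseline activity.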
# [2] = target: CCAAT/enhancer-binding protein beta (Homo sapiens) (UniProt P17676); experiment: ATG_C_EBP_CIS: Attagene CIS-FACTORIAL HepG2 Assay for human CCAAT/Enhancer Binding Protein (C/EBP) beta (AID 2282927); conditions: HepG2 Attagene cis-factorial transcription factor reporter; actives raise or lower the signal
# Sequence of CCAAT/enhancer-binding protein beta (Homo sapiens) (P17676 whole entry, looked up): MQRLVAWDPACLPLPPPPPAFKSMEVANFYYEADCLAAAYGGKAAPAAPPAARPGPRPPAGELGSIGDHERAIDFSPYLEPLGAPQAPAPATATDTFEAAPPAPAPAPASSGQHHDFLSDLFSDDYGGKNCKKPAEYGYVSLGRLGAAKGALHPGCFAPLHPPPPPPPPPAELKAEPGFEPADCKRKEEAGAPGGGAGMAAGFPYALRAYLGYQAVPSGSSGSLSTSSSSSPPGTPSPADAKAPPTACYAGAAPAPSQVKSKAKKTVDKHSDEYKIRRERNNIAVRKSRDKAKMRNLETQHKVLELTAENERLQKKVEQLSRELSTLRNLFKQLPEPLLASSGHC
# In short: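 Endogenous transcription factor activity in human liver HepG2 cells is inferred from induction of a CEBPB-linked reporter mRNA. Exposure lasts 24 h; activity is fitted in both directions relative to DMSO.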
# [3] = ATG_CMV_CIS: Attagene CIS-FACTORIAL HepG2 Assay for human CMV (Internal Marker) (AID 2282928); conditions: HepG2 CMV promoter reporter, transcription factor profiling; actives raise or lower the signal;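 further: endpoint acts as a background internal control marker rather than a target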
# In short: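 24 h chemical treatment, HepG2 with transient multi-reporter transfection; RNA → oligo(dT) RT → PCR → 6-FAM extension → HpaI digest → CE fluorescence. Bidirectional fit, DMSO negative control.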
# [4] = ATG_DR4_LXR_CIS: Attagene CIS-FACTORIAL HepG2 Assay for human Liver X Receptor (LXR), DR4 submotif (AID 2282929); conditions: HepG2 Attagene DR4 cis-reporter, mRNA transcription; actives raise or lower the signal
# In short: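 Cells were transfected with multiple reporter transcription units, exposed to chemicals for 24 hours, then lysed for RNA. Reporter mRNA induction was measured by RT-PCR with capillary electrophoresis detection and fitted in both directions relative to DMSO.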
# [5] = target: Aryl hydrocarbon receptor (Homo sapiens) (UniProt P35869); experiment: ATG_Ahr_CIS: Attagene CIS-FACTORIAL HepG2 Assay for human Aryl Hydrocarbon Receptor (Ahr) (AID 2282930); conditions: HepG2 AhR cis-factorial reporter transcription; actives raise or lower the signal
# Sequence of Aryl hydrocarbon receptor (Homo sapiens) (P35869 whole entry, looked up): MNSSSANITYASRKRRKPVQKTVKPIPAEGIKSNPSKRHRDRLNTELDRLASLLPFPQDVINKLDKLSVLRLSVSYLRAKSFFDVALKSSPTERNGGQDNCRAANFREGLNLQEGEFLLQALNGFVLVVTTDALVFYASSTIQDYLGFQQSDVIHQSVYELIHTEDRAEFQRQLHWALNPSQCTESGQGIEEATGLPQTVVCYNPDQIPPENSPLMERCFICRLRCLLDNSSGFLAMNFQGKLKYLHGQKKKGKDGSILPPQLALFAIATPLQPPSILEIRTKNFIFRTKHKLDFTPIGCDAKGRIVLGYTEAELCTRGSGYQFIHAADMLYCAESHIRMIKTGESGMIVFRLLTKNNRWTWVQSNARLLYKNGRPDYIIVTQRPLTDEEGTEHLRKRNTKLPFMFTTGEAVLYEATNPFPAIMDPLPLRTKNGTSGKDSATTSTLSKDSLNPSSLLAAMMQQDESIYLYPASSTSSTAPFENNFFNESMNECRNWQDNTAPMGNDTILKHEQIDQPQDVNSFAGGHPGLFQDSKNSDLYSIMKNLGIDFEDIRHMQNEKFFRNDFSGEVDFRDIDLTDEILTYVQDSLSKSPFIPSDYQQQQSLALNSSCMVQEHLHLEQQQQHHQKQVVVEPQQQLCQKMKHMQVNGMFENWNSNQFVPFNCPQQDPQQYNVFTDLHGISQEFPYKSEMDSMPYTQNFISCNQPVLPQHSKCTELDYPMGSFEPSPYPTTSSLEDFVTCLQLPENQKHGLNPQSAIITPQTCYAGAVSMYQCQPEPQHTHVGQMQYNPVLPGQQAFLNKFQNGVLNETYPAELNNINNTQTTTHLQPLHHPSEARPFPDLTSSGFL
# In short: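 Transient MRTU transfection of HepG2 → 24 h compound exposure → total RNA, oligo(dT) RT → PCR, 6-FAM extension, HpaI cut → CE fluorescence. DMSO = baseline; bidirectional curve fit.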
# [6] = ATG_AP_1_CIS: Attagene CIS-FACTORIAL HepG2 Assay for human Activator Protein 1 (AP-1) (AID 2282931); conditions: HepG2 Attagene cis-factorial AP-1 reporter mRNA; actives raise or lower the signal
# In short: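 Endogenous transcription-factor activity in human HepG2 liver cells is read through a cis-promoter reporter transcript, sampled 24 h after dosing. Detection uses RT-PCR with capillary electrophoresis; values come from bidirectional fitting relative to DMSO.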
# [7] = ATG_AP_2_CIS: Attagene CIS-FACTORIAL HepG2 Assay for human Activator Protein 2 (AP-2) (AID 2282932); conditions: HepG2 AP-2 cis-reporter, Attagene transcription factor profiling; actives raise or lower the signal
# In short: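 Transiently transfected HepG2 cells are exposed to chemical for 24 h. Reporter transcripts are then measured as fluorescence following RT-PCR and capillary separation, and gain- or loss-of-signal is fitted relative to DMSO.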
# [8] = ATG_BRE_CIS: Attagene CIS-FACTORIAL HepG2 Assay for human Bone Morphogenetic Protein (BMP) Response Element (BRE) (AID 2282933); conditions: HepG2 BMP response element reporter, Attagene transcription factor profiling; actives raise or lower the signal
# In short: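 Fluorescence-labelled reporter cDNA fragments, separated by capillary electrophoresis, gave the signal for this component of a 52-readout multiplex. HepG2 cells were transfected, exposed to chemicals for 24 h, and compared with DMSO using bidirectional fitting.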
# [9] = target: Transcription factor E2F1 (Homo sapiens) (UniProt Q01094); experiment: ATG_E2F_CIS: Attagene CIS-FACTORIAL HepG2 Assay for human E2F Transcription Factor 1 (AID 2282935); conditions: HepG2 Attagene cis-reporter, E2F reporter RNA transcripts; actives raise or lower the signal
# Sequence of Transcription factor E2F1 (Homo sapiens) (Q01094 whole entry, looked up): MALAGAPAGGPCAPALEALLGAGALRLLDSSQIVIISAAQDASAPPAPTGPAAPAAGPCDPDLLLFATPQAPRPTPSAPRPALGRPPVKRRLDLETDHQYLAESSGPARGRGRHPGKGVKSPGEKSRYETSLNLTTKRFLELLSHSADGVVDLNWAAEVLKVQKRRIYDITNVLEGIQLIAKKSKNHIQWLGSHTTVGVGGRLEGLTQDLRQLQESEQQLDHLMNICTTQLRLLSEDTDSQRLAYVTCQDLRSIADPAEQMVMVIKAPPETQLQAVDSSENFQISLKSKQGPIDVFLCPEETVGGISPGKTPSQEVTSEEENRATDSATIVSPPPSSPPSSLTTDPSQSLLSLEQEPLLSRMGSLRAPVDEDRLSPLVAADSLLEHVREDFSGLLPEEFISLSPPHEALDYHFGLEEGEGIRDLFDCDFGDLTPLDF
# In short: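 Fluorescent RT-PCR products, digested with HpaI for 2 h at 37 C, are separated by capillary electrophoresis. Source RNA comes from transfected HepG2 cultures treated for 24 h.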
# [10] = ATG_E_Box_CIS: Attagene CIS-FACTORIAL HepG2 Assay for human Enhancer Box (E-box) (AID 2282936); conditions: HepG2 E-box cis-reporter transcription, actives raise or lower the signal
# In short: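 Fluorescent reporter fragments separated by capillary electrophoresis gave the signal; mRNA came from HepG2 cells transfected with cis-element reporters and treated 24 h. Curves fitted bidirectionally relative to DMSO controls.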
# [11] = ATG_M_61_CIS: Attagene CIS-FACTORIAL HepG2 Assay for M61 Transcription Factor (Internal Marker) (AID 2282937); conditions: HepG2 Attagene CIS-FACTORIAL M61 internal marker reporter; actives raise or lower the signal
# In short: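 Cells were transfected with reporter units under cis-regulatory promoters, treated with chemicals for 24 h, then lysed for RNA. Reporter transcripts were quantified by RT-PCR and capillary electrophoresis, and activity was fitted bidirectionally against DMSO.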
# [12] = ATG_EGR_CIS: Attagene CIS-FACTORIAL HepG2 Assay for human Early Growth Response 1 (EGR1) (AID 2282938); conditions: HepG2 Attagene CIS-FACTORIAL EGR reporter mRNA; actives raise or lower the signal
# In short: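 Endogenous TF activity in HepG2 liver cells was gauged through cis-promoter reporter constructs transiently transfected. After 24 h dosing, reporter mRNA was quantified by RT-PCR and capillary electrophoresis, and curves fitted in both directions versus DMSO.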
# [13] = ATG_M_19_CIS: Attagene CIS-FACTORIAL HepG2 Assay for M19 Transcription Factor (Internal Marker) (AID 2282939); conditions: HepG2 Attagene CIS-FACTORIAL M19 internal marker reporter; actives raise or lower the signal
# In short: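 HepG2, MRTU transient transfection, 24 h dosing. Total RNA → RT-PCR → 6-FAM primer extension → HpaI digest → CE fluorescence. Bidirectional curve fit, DMSO negative control.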
# [14] = ATG_Ets_CIS: Attagene CIS-FACTORIAL HepG2 Assay for human Erythroblast Transformation Specific (ETS) (AID 2282941); conditions: HepG2 ETS cis-reporter transcription, actives raise or lower the signal
# In short: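 Cis-regulated reporter mRNA induction in HepG2 (transient transfection), 24 h exposure, RT-PCR plus capillary electrophoresis detection; DMSO serves as negative control and baseline.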
# [15] = target: Hepatocyte nuclear factor 3-beta (Homo sapiens) (UniProt Q9Y261); experiment: ATG_FoxA2_CIS: Attagene CIS-FACTORIAL HepG2 Assay for human Forkhead box A2 (FOXA2) (AID 2282942); conditions: HepG2 cis-reporter transcription factor activity, 24 h; actives raise or lower the signal
# Sequence of Hepatocyte nuclear factor 3-beta (Homo sapiens) (Q9Y261 whole entry, looked up): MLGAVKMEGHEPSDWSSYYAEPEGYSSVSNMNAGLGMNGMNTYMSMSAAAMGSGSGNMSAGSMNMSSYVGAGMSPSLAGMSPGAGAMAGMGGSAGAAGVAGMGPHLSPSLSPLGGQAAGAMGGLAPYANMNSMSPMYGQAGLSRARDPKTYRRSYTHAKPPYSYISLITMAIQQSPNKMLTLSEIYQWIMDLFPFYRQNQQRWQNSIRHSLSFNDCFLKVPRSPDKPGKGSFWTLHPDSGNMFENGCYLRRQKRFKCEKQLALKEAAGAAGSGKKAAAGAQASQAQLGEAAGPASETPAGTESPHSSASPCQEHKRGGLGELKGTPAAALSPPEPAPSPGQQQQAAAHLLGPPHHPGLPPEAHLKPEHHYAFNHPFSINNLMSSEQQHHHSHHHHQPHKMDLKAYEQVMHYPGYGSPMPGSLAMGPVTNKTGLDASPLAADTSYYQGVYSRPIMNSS
# In short: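 Endogenous transcription factor activity was read in HepG2 cells carrying transiently transfected cis-promoter reporter units. After 24 h dosing, reporter mRNA was quantified by RT-PCR and capillary electrophoresis, and values fitted bidirectionally versus DMSO.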
# [16] = ATG_FoxO_CIS: Attagene CIS-FACTORIAL HepG2 Assay for human Forkhead box O (FoxO) (AID 2282943); conditions: HepG2 Attagene cis-reporter, FoxO element, mRNA; actives raise or lower the signal
# In short: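 HepG2, transient MRTU transfection (cis element, endogenous TFs). Dose 24 h. TriZol RNA → oligo(dT) RT → PCR → 6-FAM primer extension → HpaI cut → CE. Gain/loss vs DMSO.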
# [17] = ATG_GATA_CIS: Attagene CIS-FACTORIAL HepG2 Assay for human GATA Binding Protein (AID 2282944); conditions: HepG2 GATA cis-element reporter, Attagene multiplex mRNA; actives raise or lower the signal
# In short: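 Cells: HepG2, transiently transfected with cis-regulated reporter transcription units. Exposure: 24 h. Detection: RT-PCR plus capillary electrophoresis of FAM-labeled fragments. Analysis: bidirectional, DMSO as baseline.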
# [18] = ATG_GLI_CIS: Attagene CIS-FACTORIAL HepG2 Assay for human Zinc Finger Protein GLI1 (AID 2282945); conditions: HepG2, Attagene cis-factorial reporter mRNA, GLI element; actives raise or lower the signal
# In short: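 Bidirectional curve fits relative to DMSO, using reporter mRNA levels from RT-PCR plus capillary electrophoresis. Cells were HepG2 transiently carrying cis-regulated reporter constructs, harvested 24 h after dosing.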
# [19] = ATG_ERE_CIS: Attagene CIS-FACTORIAL HepG2 Assay for Estrogen Response Element (ERE) (AID 2282940); conditions: HepG2 ERE cis-reporter, Attagene RNA transcript; actives raise or lower the signal
# In short: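 After a 24 h chemical treatment, RNA from reporter-transfected HepG2 cells is reverse-transcribed, PCR-amplified and fluorescently labelled. Fragments separated by capillary electrophoresis give reporter signal; DMSO serves as negative control.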
# [20] = target: Bile acid receptor (Homo sapiens) (UniProt Q96RI1); experiment: ATG_IR1_CIS: Attagene CIS-FACTORIAL HepG2 Assay for human Nuclear Receptor Subfamily 1 Group H Member 4 (NR1H4), IR1 submotif (AID 2282946); conditions: IR1 reporter transcription, actives raise or lower the signal
# Sequence of Bile acid receptor (Homo sapiens) (Q96RI1 whole entry, looked up): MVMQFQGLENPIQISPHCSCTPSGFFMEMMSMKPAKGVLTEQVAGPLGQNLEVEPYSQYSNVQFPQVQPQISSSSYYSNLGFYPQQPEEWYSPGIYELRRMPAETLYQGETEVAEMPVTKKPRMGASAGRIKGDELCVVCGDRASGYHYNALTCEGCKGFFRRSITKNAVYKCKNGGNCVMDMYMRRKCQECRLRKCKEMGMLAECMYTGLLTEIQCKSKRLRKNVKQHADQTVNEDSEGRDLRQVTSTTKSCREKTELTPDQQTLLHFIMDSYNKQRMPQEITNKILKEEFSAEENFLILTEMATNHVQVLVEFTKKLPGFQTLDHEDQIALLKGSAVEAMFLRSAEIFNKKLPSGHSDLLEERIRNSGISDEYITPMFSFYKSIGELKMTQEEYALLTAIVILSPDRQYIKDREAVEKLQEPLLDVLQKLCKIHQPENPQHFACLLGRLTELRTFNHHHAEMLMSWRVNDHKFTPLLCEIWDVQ
# In short: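 HepG2 cells transiently transfected with multiplexed cis-element reporter units read endogenous transcription factor activity. After 24 h compound exposure, reporter mRNA was quantified by RT-PCR, fluorescent labelling, HpaI digestion and capillary electrophoresis; bidirectional fitting versus DMSO baseline.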
smiles,measurement,setting,value
CC(=O)O[C@]1(C(C)=O)CC[C@H]2[C@@H]3C=C(Cl)C4=CC(=O)[C@@H]5C[C@@H]5[C@]4(C)[C@H]3CC[C@@]21C,outcome,[1],inactive
same,outcome,[2],inactive
same,AC50,[3],100 µM (active) and 73.3 µM (active) and 33.4 µM (active)
same,outcome,[3],inactive
same,AC50,[4],51.7 µM (active) [middle of 4 runs]
same,outcome,[4],inactive
same,AC50,[5],150 µM (active) and 158 µM (active)
same,outcome,[5],inactive
same,AC50,[6],71.5 µM (active) [middle of 4 runs]
same,outcome,[6],inactive
same,AC50,[7],173 µM (active) and 60.4 µM (active)
same,outcome,[7],inactive
same,AC50,[8],30.1 µM (active) and 43.7 µM (active) and 33.4 µM (active)
same,outcome,[8],inactive
same,AC50,[9],145 µM (active)
same,outcome,[9],inactive
same,AC50,[10],165 µM (active) and 78.6 µM (active) and 50.5 µM (active)
same,outcome,[10],inactive
same,outcome,[11],inactive
same,AC50,[12],27.9 µM (active) and 40.3 µM (active) and 100 µM (active)
same,outcome,[12],inactive
same,AC50,[13],180 µM (active)
same,outcome,[13],inactive
same,outcome,[14],inactive
same,outcome,[15],inactive
same,AC50,[16],150 µM (active) and 158 µM (active) and 48.6 µM (active)
same,outcome,[16],inactive
same,AC50,[17],174 µM (active) and 48.9 µM (active)
same,outcome,[17],inactive
same,AC50,[18],100 µM (active) and 145 µM (active)
same,outcome,[18],inactive
NC(=Nc1ccccc1)Nc1ccccc1,outcome,[1],inactive
same,outcome,[2],inactive
same,outcome,[3],inactive
same,AC50,[4],61.8 µM (active)
same,AC50,[5],13.1 µM (active)
same,outcome,[6],inactive
same,outcome,[7],inactive
same,outcome,[8],inactive
same,outcome,[9],inactive
same,outcome,[10],inactive
same,outcome,[11],inactive
same,AC50,[12],39.2 µM (active)
same,outcome,[13],inactive
same,outcome,[19],inactive
same,outcome,[14],inactive
same,outcome,[15],inactive
same,outcome,[16],inactive
same,outcome,[17],inactive
same,outcome,[18],inactive
same,outcome,[20],inactive
